According to PubChem BioAssay (Tox21):
The source made the active and inactive calls. Where a call stands in place of a potency, no number is given. The call rests on the fitted dose curve.

The compounds below were run against Acetylcholinesterase (Homo sapiens) (UniProt P22303) (assay: Acetylcholinesterase (AChE) small molecule antagonists: enzyme-based qHTS assay with human liver microsomes (AID 1347399; further: nearly all actives have a fitted effect of over 60% in size)). Conditions: Potency: qHTS inhibition; outcome: qHTS inhibition; series mostly up to 115 µM.
Chain of Acetylcholinesterase (Homo sapiens) (P22303 whole entry, looked up): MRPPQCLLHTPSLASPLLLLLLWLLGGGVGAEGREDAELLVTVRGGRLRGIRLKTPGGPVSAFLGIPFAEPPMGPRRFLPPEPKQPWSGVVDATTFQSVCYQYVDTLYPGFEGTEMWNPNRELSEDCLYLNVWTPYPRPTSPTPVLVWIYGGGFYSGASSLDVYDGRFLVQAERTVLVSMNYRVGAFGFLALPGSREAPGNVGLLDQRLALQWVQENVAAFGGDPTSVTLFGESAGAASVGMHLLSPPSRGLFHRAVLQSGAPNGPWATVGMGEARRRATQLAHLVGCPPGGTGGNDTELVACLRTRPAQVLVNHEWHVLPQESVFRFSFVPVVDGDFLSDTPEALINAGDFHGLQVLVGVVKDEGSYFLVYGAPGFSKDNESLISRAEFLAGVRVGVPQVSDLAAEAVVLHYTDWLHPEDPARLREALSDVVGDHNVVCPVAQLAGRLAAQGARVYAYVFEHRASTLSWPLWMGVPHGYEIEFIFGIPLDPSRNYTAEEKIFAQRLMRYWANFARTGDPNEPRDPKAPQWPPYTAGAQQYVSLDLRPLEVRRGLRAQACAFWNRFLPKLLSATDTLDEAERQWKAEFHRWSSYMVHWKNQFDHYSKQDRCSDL
From the text: National Center for Advancing Translational Sciences [NCATS]
Division of Preclinical Innovation [DPI]
U.S. Environmental Protection Agency [EPA]
National Institutes of Environmental Health Sciences [NIEHS]
National Toxicology Program [NTP]
U.S. Food and Drug Administration [FDA]
Acetylcholinesterase (AChE) is the primary cholinesterase in the body that hydrolyzes a key neurotransmitter, acetylcholine. Inhibition of AChE activity can lead to neurotoxicity. The known inhibitors include organophosphorous pesticides (OP), chemical warfare agents, drugs, and various phytochemicals. Some compounds like OP compounds may need metabolic activation to be active AChE inhibitors. The cytochrome P450 (CYP) superfamily in the human microsomes is responsible for the metabolism of various endogenous and exogenous compounds.
An enzyme-based assay with the recombinant human AChE, human liver microsomes and Amplite Colormetric acetylcholinesterase assay kit (AAT Bioquest, Sunnyvale, CA) was used to evaluate compounds in the Tox21 10K library that need metabolic activation for AChE inhibition. The assay uses 5, 5-dithiobis-(2-nitrobenzoic acid) (DTNB) to quantify the thiocholine produced from the hydrolysis of acetylthiocholine by AChE.
Tox21 Assay Protocol Summary:
For the enzyme-based AChE assay with microsomes addition, a mixture of human AChE (50 mU/mL) and human liver microsomes (0.25 mg/mL, final concentration) in 3 uL/well was dispensed into black, clear-bottom 1536-well plates using a Multidrop Combi dispenser (Thermo Scientific, MA). Then, 23 nL of compound or DMSO (vehicle control) was transferred into the assay plates by a Pintool Station (Wako Automation, CA). Following compound addition, 1 uL of NADPH (0.25 mg/mL, final concentration) was transferred to the assay plate by a Flying Reagent Dispenser (Beckman Coulter, CA). The plates were incubated for 30 min at 37 C and 5% CO2, followed by the addition of 4 uL of colorimetric detection cocktail solution (DTNB, acetylthiocholine) into each well using a Flying Reagent Dispenser (Beckman Coulter, CA) and then 10 min incubation at room temperature.
With `O=S(O)CO` the Potency was “inactive”.
`C=CC(=O)NCOCC(C)C` was tested, and the Potency was “inactive”.
In the case of `CN1CCCC(n2nc(Cc3ccc(Cl)cc3)c3ccccc3c2=O)CC1` (stereo not given), the Potency is reported as “inactive”.
For `CC(C)(C)NCC(O)COc1ccc(NC(=O)NC2CCCCC2)cc1` (stereo not given), the Potency was “inactive”.
In the case of `OCc1cc(C(O)CNCCCCCCOCCCCc2ccccc2)ccc1O` (stereo not given), the Potency is reported as “inactive”.
`CCOC(=O)c1ccc(C#Cc2ccc3c(c2)C(C)(C)CCS3)nc1` was tested, and the Potency was “inactive”.
In the case of `CN(C)CC[C@@H](c1ccc(Br)cc1)c1ccccn1`, the Potency is reported as “inactive”.
In the case of `CCN(CC)c1cccc(C)c1`, the Potency is reported as “inactive”.
For `CC(C)(O)C(=O)O`, the Potency was “inactive”.
`CCCCCCCC/C=C\CCCCCCCCCCCC(=O)O` was tested, and the Potency was “inactive”.
With `CC(=O)OC(C)C[N+](C)(C)C` (stereo not given) the Potency was “inactive”.
With `CCNS(=O)(=O)c1ccc(C)cc1` the Potency was “inactive”.
`COc1cc(-c2nc(NC(=O)c3cc4cc(C)cc(C)c4n3CC(=O)O)sc2CCC2CCCCC2)c(OC)cc1Cl` was tested, and the Potency was “inactive”.
With `O=C1c2ccccc2C(=O)C1(O)O` the Potency was “inactive”.
With `FC(F)OC(Cl)C(F)(F)F` (stereo not given) the Potency was “inactive”.
`COc1ccccc1OCC(O)CN1CCN(CC(=O)Nc2c(C)cccc2C)CC1` (stereo not given) was tested, and the Potency was “inactive”.
In the case of `COC(=O)C(C)(C)C`, the Potency is reported as “inactive”.
For `CC(CN=Cc1ccccc1O)N=Cc1ccccc1O` (stereo not given), the Potency was “inactive”.
In the case of `Clc1cccnc1`, the Potency is reported as “inactive”.
`CCOCCOC(=O)/C=C/c1ccc(OC)cc1` was tested, and the Potency was “inactive”.
With `Cc1cc(O)c2c(O)c3c(O)cccc3cc2c1` the Potency was “inactive”.
`C[C@@H]1C[C@H]2[C@@H]3CCC4=CC(=O)C=C[C@]4(C)[C@@]3(F)[C@@H](O)C[C@]2(C)[C@@]1(O)C(=O)CO` was tested, and the Potency was “inactive”.
With `Cc1nc2ccccn2c(=O)c1CCN1CCC(C(=O)c2ccc(F)cc2)CC1` the Potency was “inactive”.
With `C[N+]12CCC(CC1)C(OC(=O)C(O)(c1ccccc1)c1ccccc1)C2` (stereo not given) the Potency was “inactive”.
`CCCCCCCCCCCCSC` was tested, and the Potency was “inactive”.
In the case of `COc1cc(OC)nc(NC(=O)NS(=O)(=O)Nc2ccccc2C(=O)N(C)C)n1`, the Potency is reported as “inactive”.
In the case of `CC(C)c1ccc(C#N)cc1`, the Potency is reported as “inactive”.
With `CC(C)(C)OC(=O)c1ccc(O)cc1` the Potency was “inactive”.
In the case of `N#CCN(CC#N)CCN(CC#N)CC#N`, the Potency is reported as “inactive”.
For `Cc1ccsc1/C=C/C1=NCCCN1C`, the Potency was “inactive”.
For `CCCCOc1cc(C(=O)OCCN(CC)CC)ccc1N`, the Potency was “inactive”.
With `C[C@@H]1C[C@H]2[C@@H]3CCC4=CC(=O)C=C[C@]4(C)[C@@]3(Cl)[C@@H](O)C[C@]2(C)[C@@]1(OC(=O)c1ccco1)C(=O)CCl` the Potency was “inactive”.
With `C/C=C(/C(=C/C)c1ccc(OC(C)=O)cc1)c1ccc(OC(C)=O)cc1` the Potency was “inactive”.
With `CN(C)CCOCCN(C)CCO` the Potency was “inactive”.
`c1csc(SSc2cccs2)c1` was tested, and the Potency was “inactive”.
With `CNc1ccc(O)cc1` the Potency was “inactive”.
`CC(=O)OCCC(C)CC(C)(C)C` (stereo not given) was tested, and the Potency was “inactive”.
In the case of `CCOC(=O)C1CC(=O)C(=C(O)C2CC2)C(=O)C1` (stereo not given), the Potency is reported as “inactive”.
For `Cc1ccc(S(=O)(=O)C(I)I)cc1`, the Potency was “inactive”.
For `CN(C)c1ccc(C=O)cc1`, the Potency was “inactive”.
